Among all 69,000 compounds or so, about 8,600 (12%) showed an effect of 50% or more. This is one part of a sample in which strong results are shown more often than they occur.
system: Plasmodium berghei; assay: Screen against P. berghei liver stage (PbLuc), transformed with Luciferase, at 10uM; type: functional, HepG2; settings: tested at 10 uM

SMILES | INHIBITION [%]
O=C(c1cnc(OCC(F)(F)F)c(Cl)c1)N1CCc2ccc(O)cc2C1 | 70.9
CC(=O)N1CCc2c(nc(N(C)C)nc2N(C)CCC2CCCCO2)C1 (centres undefined) | -10.4
CS(=O)(=O)NC1CCN(C(=O)c2coc(CN3CCOCC3)c2)CC1 | 34.9
COCC(=O)NCc1cccc(Br)c1 | 3.81
O=c1cc(CN2CCCC2)nc2n1CCCN(Cc1ccco1)C2 | 0.804
CC(O)CNC(=O)Nc1ccc(Br)cc1Br (centres undefined) | 29.1
O=S(=O)(NCc1ccccc1)Nc1ccc(-n2cncn2)cc1 | 35
Cc1cnn(C2CCN(Cc3ccccc3)C2)c1N (centres undefined) | 56.1
O=C(N1CCOCC1)N1C[C@H]2CN(Cc3nccs3)C[C@H]2C1 | 34.6
O=C(CCNS(=O)(=O)c1ccc(F)c(F)c1)NCc1ccoc1 | 35.4
O=C(NCCc1cccc(Cl)c1)C1CCOCC1 | 27.7
Cc1nc(=O)c(CC(=O)N2C[C@@H]3CC[C@H]2CN(C(=O)N(C)C)C3)c(C)[nH]1 | 0.547
CCN(CC)c1ccc(C(=O)N2CCC(c3nc(C)no3)CC2)cn1 | 30.25
CCCS(=O)(=O)N1C[C@@H]2C[C@H](C(=O)N3CCCC3)[C@H](C1)O2 | 35.8
CCOC(=O)N1CCC(NC(=O)c2cccc(C3CCCNC3)c2)CC1 (centres undefined) | 9.72
Cc1nn(-c2ccc(F)cc2)c2[nH]nc(N)c12 | 46.4
CC(=O)NCC(=O)N1CCc2c(CNc3ncccn3)cncc2C1 | -2.17
Cc1cc(Oc2ccccc2C)nc(C2CCCN2)n1 (centres undefined) | 4.41
CCOCCCn1c(NC(=O)c2ccc(C)nc2)nc2ccccc21 | 37.2
CN(C)C(=O)N1CC(C(=O)NCC2CC2)C2(CCOCC2)C1 (centres undefined) | 36.7
Cc1cnc2n(c1=O)C(CC(=O)NCc1cccnc1)CS2 (centres undefined) | 40.9
Cc1cc(C)n(C2CCN(Cc3c(-c4cc(C)on4)nn(C)c3Cl)C2)n1 (centres undefined) | 28.5
NC(=O)c1ccc2c(c1)nc1n2CCN(Cc2ccco2)C1 | -7.9

SMILES | INHIBITION [%]
CN(C)S(=O)(=O)N1C[C@H]2CCC[C@@]2(COCC2CCOCC2)C1 | 40.8
O=S(=O)(CCCN1CCCC(Cn2cncn2)C1)c1ccccc1 (centres undefined) | 7.67
CC(C(=O)N1CCN(c2ccccc2)CC1)n1cc(Br)cn1 (centres undefined) | -35.4
COCCN1Cc2nccn2CC(COCc2csc(C)n2)C1 (centres undefined) | 29.5
Cc1nc(C(=O)N(C)C2CC(=O)N(Cc3ccccc3)C2=O)cs1 (centres undefined) | 8.51
COCCN(Cc1cccnc1)S(=O)(=O)c1cccc(F)c1F | 29.4
CC(C)C[C@H]1CN(c2nc3c(cc2C(N)=O)CCC3)CC[C@@]1(C)O | -22.5
CCC(=O)N1CCOC(c2cc(Nc3nncs3)cc(C)n2)C1 (centres undefined) | 41
O=C(C1CCCC1)N1CCC(C2CCN(Cc3ccc(Cl)cc3)C2)CC1 (centres undefined) | 67.3
O=C(CCOc1ccc(F)cc1)N1CCCC1Cn1cccn1 (centres undefined) | 30.6
CC(C)c1noc(C2CCCN2S(=O)(=O)Cc2ccc(F)cc2)n1 (centres undefined) | 28.7
O=c1cccnn1CC1CN(CC2CCCC2)Cc2nccn2C1 (centres undefined) | -23.1
CCn1nc(CNC(=O)C2CC(=O)N(C3CCCC3)C2)c2ccccc21 (centres undefined) | 30.1
Cc1ncsc1CN1C[C@@H]2CC[C@H]1CN(Cc1ccccc1)C2 | 15.5
CN1CCCC2(CC1)CCN(C(=O)CCc1ccccc1F)CC2 | 80
Cc1cccnc1[C@H](C)NC(=O)c1cccc(CC2CCNCC2)c1 | 15
c1cnn(Cc2nnc3n2CCCN(CC2CCOCC2)C3)c1 | 27.9
COc1ccc(N(C(=O)c2ccc(C)nc2)C(C)C)cc1F | 38
CC(=O)N1CCCC1c1cc(N2CCN(CC(C)(C)C)CC2)cc(C)n1 (centres undefined) | 51.5
CC(=O)N1CCC2(CC1)c1ncc(-c3cccnc3)n1CCN2C | 58.4
CC(C)S(=O)(=O)N1C[C@@H](c2ccccc2)[C@H]2[C@H]1CCCCCN2C | 16.5
CC(NC(=O)Nc1nccs1)c1ccncc1 (centres undefined) | 5.91
CCC1C(=O)NCCN1c1cc(C)ncn1 (centres undefined) | 26.8

SMILES | INHIBITION [%]
CSCC(=O)N1C[C@@H](C)[C@](O)(C(C)C)C1 | 5.23
CCCN1CCCC2(CCN(Cc3noc(C4CCCC4)n3)C2)C1=O (centres undefined) | -15.8
COc1cccc(OCCCc2cncc(C(N)=O)c2)c1 | -10.3
Cn1c(CCN2CCN(CCc3ccccc3)CC2)nc2ccccc21 | 49.9
Cc1nc(COC[C@@H]2CC[C@H]3[C@H](CCN3S(C)(=O)=O)O2)cs1 | 25
CC(=O)Nc1nc(CN(C)CC2CCCN2c2cccnn2)cs1 (centres undefined) | 51.7
COc1ccc(C(=O)NCCCn2ccnc2)c(OC)n1 | 26.6
CN(C)C(=O)c1ccc2c(c1)nc(N1CC[C@H](O)C1)n2C | 51.8
Cc1ccc(N2CCO[C@H]3CN(Cc4cccnc4)C[C@H]32)nn1 | -12
CN(C)C(=O)Cc1ccc(NC(=O)c2cn(C)nn2)cc1 | 20
Cc1cc(N(C)Cc2ncc(-c3ccccc3C(=O)O)s2)ncn1 | 5.6045
CCn1nnc(NCc2ccc(-c3ccc(Br)cc3)o2)n1 | 12.3
C[C@@H]1CN(C(=O)CCCN2CCOCC2)CC[C@@]1(O)C1CCC1 | 64.9
CCN1CC[C@@]2(C(=O)N3CCOCC3)CCN(C(=O)C(C)C)CC[C@@H]12 | 14.9
COc1c(CNCCc2c[nH]c3ccccc23)c(C(C)C)nn1C | 22.5
Cc1ccc(CN2CCC3(CCN(Cc4ccncc4)CC3)CC2)cc1 | 33
Cc1cn(Cc2ccc(F)cc2)nc1N | -46.4
Cc1ccsc1CN(CCN(C)C)C(=O)C1=NNC(=O)CC1 | 67.2
c1cc(CNCC2CNc3ccnn3C2)cc(N2CCOCC2)n1 (centres undefined) | 62.1
Cc1ncc2c(n1)CN(Cc1nc(Cc3ccccc3)no1)CC2 | 41.2
CC(=O)N1CCC(NC(=O)c2cc(S(N)(=O)=O)ccc2C)CC1 | -21.3
C=C(Br)CN(C)C1CCN(CCc2ccccn2)CC1 | -9.37
COc1cc(S(=O)(=O)N2C[C@@H](C)[C@@](C)(O)C2)c(C)cc1C | 54.5

— ChEMBL document CHEMBL4513216, “Probing the Open Global Health Chemical Diversity Library for Multistage-Active Starting Points for Next-Generation Antimalarials” (ACS Infect Dis, 2020)
